Calls of active or inactive are those of the source.

These results are taken from PubChem BioAssay.

The subject of experiment [1] is Human papillomavirus type 1a protein E7 (residues 44-93). The experiment is described as follows: HPV1a E7 fragment binders on microarrays, primary screen, biochemical, small-molecule microarray, residues 44-93, 635 nm fluorescence (AID 1108).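 Note: E7 fragment applied at 1 µg/mL in TBST for 1 h at 4 C; score combines spot fluorescence with its signal to noise ratio.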 The note with it: small-molecule microarray binding, fluorescence 635 nm; higher = more signal.
A short description of experiment [2]: modulators of HCV replicon luciferase signal, primary screen, HCV replication inhibitor project, Huh7 cells, luciferase reporter (AID 1109).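 Note: huh7 hepatoma cells harbouring a luciferase neomycin HCV replicon reporter; luciferase luminescence as measure of HCV replicon replication; test concentration not given here.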 To be noted: 48 h, higher = more signal.
For experiment [3], the target named is Left-right determination factor 2 (Homo sapiens) (UniProt O00292). As to the kind of experiment: LEFTY2 binders on small-molecule microarrays, primary screen, biochemical, small-molecule microarray, 635 nm fluorescence scan (AID 1110). To be noted: LEFTY2 binding, higher = more signal.
Sequence of Left-right determination factor 2 (Homo sapiens) (O00292 whole entry, looked up): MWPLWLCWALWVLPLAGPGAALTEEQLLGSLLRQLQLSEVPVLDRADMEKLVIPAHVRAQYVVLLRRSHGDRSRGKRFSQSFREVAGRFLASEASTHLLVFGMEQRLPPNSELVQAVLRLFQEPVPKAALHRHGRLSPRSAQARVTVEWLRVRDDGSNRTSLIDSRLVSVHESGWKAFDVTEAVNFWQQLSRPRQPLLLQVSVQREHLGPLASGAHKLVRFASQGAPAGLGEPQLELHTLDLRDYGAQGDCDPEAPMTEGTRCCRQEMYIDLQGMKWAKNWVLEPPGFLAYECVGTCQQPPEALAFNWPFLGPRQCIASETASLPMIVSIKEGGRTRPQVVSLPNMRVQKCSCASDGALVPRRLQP
The target in experiment [4] is Calmodulin-1 (Homo sapiens) (UniProt P0DP23). The experiment is described as follows: CALM1 binders on microarrays, EGTA buffer, profiling panel, biochemical, small-molecule microarray, Cy5-labelled CALM1 (AID 1111).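 Note: labelled calmodulin applied in Tris saline Tween buffer holding calcium plus EGTA and DTT.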 To be noted: Cy5-CALM1 binding fluorescence, higher = more signal.
The target is the same in experiment [5]. As to the kind of experiment: calcium-bound CALM1 binders on microarrays, profiling panel, artefact control for SMM control-protein annotation, biochemical, small-molecule microarray, Cy5-labelled CALM1, plus calcium (AID 1112).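 Note: score merges spot fluorescence with signal to noise from triplicate slides.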 To be noted: Cy5-CALM1 binding fluorescence, higher = more signal.
Experiment [6] can be described thus: small-molecule microarray binders of probe aWnt5a, primary screen, biochemical, biotinylated probe, 635/667 nm fluorescence (AID 1113).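 Note: score merges 667 nm fluorescence intensity with signal-to-noise per printed feature.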 To be noted: higher = more signal.
Experiment [7] is described as follows: small-molecule microarray binders of probe aShh, primary screen, biochemical, biotinylated probe, 635/667 nm fluorescence (AID 1114).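 Note: probe is biotin-labelled aShh protein from a stem cell growth factor screen; measures binding of labelled protein to compounds printed on the slide; score merges feature fluorescence at 667 nm with signal-to-noise.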 The note with it: higher = more signal.
Experiment [8] can be described thus: small-molecule microarray binders of probe aNog, primary screen, biochemical, biotinylated probe, 635/667 nm fluorescence (AID 1115).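 Note: probe is biotinylated aNog protein used at 0.15 µg/mL for 1 h at 4 C; z-score combines 667 nm fluorescence of each spot with its signal to noise.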 The note with it: higher = more signal.
In experiment [9] the target is Torsin-1A-interacting protein 1 (Homo sapiens) (UniProt Q5JTV8). The experiment is described as follows: LAP1 binders from COS7 cell lysate, primary screen, small-molecule microarray, 635/667 nm fluorescence (AID 1116). The note with it: COS7-hLAP1 lysate binding, 635 nm fluorescence, higher = more signal.
Sequence of Torsin-1A-interacting protein 1 (Homo sapiens) (Q5JTV8 whole entry, looked up): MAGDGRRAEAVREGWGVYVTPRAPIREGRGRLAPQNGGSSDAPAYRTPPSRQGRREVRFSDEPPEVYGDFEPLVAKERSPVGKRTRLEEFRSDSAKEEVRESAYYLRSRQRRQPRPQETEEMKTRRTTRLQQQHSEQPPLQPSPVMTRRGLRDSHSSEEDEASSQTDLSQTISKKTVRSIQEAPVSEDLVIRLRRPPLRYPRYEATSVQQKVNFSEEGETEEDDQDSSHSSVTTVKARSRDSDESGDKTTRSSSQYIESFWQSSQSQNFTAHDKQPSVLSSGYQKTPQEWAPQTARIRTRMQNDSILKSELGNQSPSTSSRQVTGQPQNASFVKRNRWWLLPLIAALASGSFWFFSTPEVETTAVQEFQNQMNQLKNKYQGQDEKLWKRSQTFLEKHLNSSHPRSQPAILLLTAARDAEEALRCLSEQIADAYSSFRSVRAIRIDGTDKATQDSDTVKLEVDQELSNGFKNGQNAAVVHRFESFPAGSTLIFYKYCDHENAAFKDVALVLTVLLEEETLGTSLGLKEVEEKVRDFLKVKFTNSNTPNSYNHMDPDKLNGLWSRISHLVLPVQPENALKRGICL
In experiment [10] the target is Alpha-bungarotoxin (Bungarus multicinctus) (UniProt P60615). The experiment is described as follows: alpha-bungarotoxin binders on microarray, profiling panel, artefact control for SMM control protein annotation, biochemical, small-molecule microarray, Alexa647 label, 635/667 nm fluorescence (AID 1117). To be noted: alpha-BTX-A647 binding fluorescence, higher = more signal.
Sequence of Alpha-bungarotoxin (Bungarus multicinctus) (P60615 whole entry, looked up): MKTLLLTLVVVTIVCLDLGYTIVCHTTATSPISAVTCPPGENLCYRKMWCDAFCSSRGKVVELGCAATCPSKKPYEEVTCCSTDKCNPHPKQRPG

The target of the next experiment is Albumin (Bos taurus) (UniProt P02769). As to the kind of experiment: bovine serum albumin binders on microarray, profiling panel, artefact control for SMM control protein annotation, biochemical, small-molecule microarray, Alexa647 label, 635/667 nm fluorescence (AID 1118).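 Note: score merges 667 nm emission intensity and signal-to-noise per printed compound spot.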 To be noted: BSA-A647 binding, fluorescence 635 nm, higher = more signal.
Sequence of Albumin (Bos taurus) (P02769 whole entry, looked up): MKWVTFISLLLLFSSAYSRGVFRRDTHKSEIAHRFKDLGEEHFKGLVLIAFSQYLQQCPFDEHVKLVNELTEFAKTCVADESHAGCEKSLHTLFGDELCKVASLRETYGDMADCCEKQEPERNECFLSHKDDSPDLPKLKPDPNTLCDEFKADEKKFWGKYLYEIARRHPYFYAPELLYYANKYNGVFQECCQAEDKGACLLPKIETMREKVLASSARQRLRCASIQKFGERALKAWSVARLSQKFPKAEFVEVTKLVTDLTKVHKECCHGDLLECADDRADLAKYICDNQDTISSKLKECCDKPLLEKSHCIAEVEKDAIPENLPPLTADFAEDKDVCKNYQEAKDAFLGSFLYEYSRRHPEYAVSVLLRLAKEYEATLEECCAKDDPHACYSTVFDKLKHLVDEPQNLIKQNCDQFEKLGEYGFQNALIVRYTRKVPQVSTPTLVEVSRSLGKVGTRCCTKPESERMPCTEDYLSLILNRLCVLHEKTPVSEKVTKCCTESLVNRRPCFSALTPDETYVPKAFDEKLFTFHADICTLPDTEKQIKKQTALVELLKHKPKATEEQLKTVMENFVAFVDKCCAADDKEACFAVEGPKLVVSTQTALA
The nature of experiment [11]: small-molecule microarray binders of probe aXIP, primary screen, biochemical, NeuroSMM set, 635/667 nm fluorescence (AID 1119).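 Note: probe is the protein aXip251-270 applied at 1 µg/mL to compound-printed slides; binding of probe to printed compounds measured as 667 nm fluorescence plus signal to noise.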 To be noted: higher = more signal, called active from +8 up or from −8 down.
Experiment [12] in a line: small-molecule binders of probe aNOTCH3, primary screen, biochemical, small-molecule microarray, 635/667 nm fluorescence (AID 1120).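 Note: probe is a biotin-tagged antibody raised against NOTCH3 rather than NOTCH3 protein; score merges spot fluorescence near 667 nm with spot signal to noise.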 The note with it: higher = more signal.
A short description of experiment [13]: small-molecule binders of probe aNOTCH2, primary screen, biochemical, small-molecule microarray, 635/667 nm fluorescence (AID 1121).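 Note: score merges feature fluorescence read at 667 nm with its signal to noise.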 To be noted: higher = more signal.
The target of experiment [14] is Carbonic anhydrase 2 (Homo sapiens) (UniProt P00918). As to the kind of experiment: CAII small-molecule binders, profiling panel, biochemical, small-molecule microarray, Alexa647-labelled CAII (AID 1122). To be noted: CAII-A647 binding fluorescence, higher = more signal.
Experiment [15] is described as follows: COS7 lysate on small-molecule microarray, probe aHis, 635 nm (AID 1123).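 Note: z-score combines 667nm fluorescence intensity with signal-to-noise per printed compound spot.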 The note with it: COS7 cell lysate, fluorescence, higher = more signal.
Experiment [16] can be described thus: compound binding in COS7 lysate, probe aLAP1, primary screen, cell lysate, small-molecule microarray (AID 1124).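 Note: lysate comes from COS7 cells expressing LAP1 and is applied at 0.3 µg/mL; score merges spot fluorescence near 667 nm with signal-to-noise over triplicate slides.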 To be noted: probe aLAP1, fluorescence, higher = more signal.
For another experiment, the system named is Sam68 (KHDRBS1). The experiment is described as follows: Sam68 small-molecule binders, primary screen, biochemical, small-molecule microarray, 635 nm fluorescence (AID 1125).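 Note: score merges 667 nm channel intensity with signal to noise over triplicate slides.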 To be noted: small-molecule microarray binding, higher = more signal.
Experiment [17] deals with Chordin-like protein 2 (CHRDL2). As to the kind of experiment: CHRDL2 small-molecule binders, primary screen, biochemical, small-molecule microarray, 635 nm fluorescence (AID 1126).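 Note: printed compound slides probed with Chrdl2 protein at 4 µg/mL for 1 h at 4 C; score merges 667 nm emission intensity with signal to noise over three replicate slides.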 To be noted: small-molecule microarray binding, fluorescence 635 nm; higher = more signal.
Experiment [18] concerns the target Concanavalin-A (Canavalia ensiformis) (UniProt P02866). The experiment is described as follows: ConA small-molecule binders, primary screen, artefact control for SMM control protein annotation, biochemical, small-molecule microarray, Alexa647 label, 635 nm (AID 1127).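 Note: z combines 667 nm emission intensity with signal-to-noise across three replicate slides.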 To be noted: ConA-A647 binding fluorescence, higher = more signal.

Sequence of Concanavalin-A (Canavalia ensiformis) (P02866 whole entry, looked up): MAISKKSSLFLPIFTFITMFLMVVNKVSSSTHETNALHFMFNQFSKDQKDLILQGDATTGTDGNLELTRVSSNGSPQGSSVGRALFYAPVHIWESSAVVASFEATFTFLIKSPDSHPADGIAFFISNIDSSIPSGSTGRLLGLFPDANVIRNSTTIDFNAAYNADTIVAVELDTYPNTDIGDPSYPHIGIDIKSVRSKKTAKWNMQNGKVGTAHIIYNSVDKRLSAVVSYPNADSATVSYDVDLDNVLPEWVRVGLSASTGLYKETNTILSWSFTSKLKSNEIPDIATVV

Consider `NC(=O)NCC#Cc1ccc2c(c1)[C@]1(C(=O)N2)[C@H](c2ccc(O)cc2)N2[C@H](c3ccccc3)[C@H](c3ccccc3)OC(=O)[C@H]2[C@@H]1C(=O)N1CCN(c2ncccn2)CC1`, for which the composite z-score is 0.237 in [1]; 0.158 in experiment [3]; 0.301 in [4]; 0.476 in experiment [5]; -0.13 in [6]; -0.349 in [7]. Besides, the composite z-score in experiment [8] is 0.789; in experiment [9], 0.811; in [10], 0.772; with Albumin (Bos taurus), 0.317; in [12], 0.191; in experiment [13], -0.0048. Moreover, the composite z-score was 0.396 in experiment [14]; 1.64 in [15]; 0.32 in [16]; -0.0586 in the experiment on Sam68 (KHDRBS1); -0.165 in [17]; 0.377 in experiment [18]. In experiment [2], this compound showed a z-score of -0.762. Further, the composite Z-score in experiment [11] is 1.24 (inactive).
Take `O=C1O[C@H](c2ccccc2)[C@H](c2ccccc2)N2[C@H]1[C@@H](C(=O)N1CCCCCCC1)[C@]1(C(=O)Nc3ccc(C#CC4=CCCCC4)cc31)[C@H]2c1ccc(O)cc1`: the composite z-score in experiment [1] turned out to be 1.54; in experiment [3], 1.78; in [4], 3.22; in [5], 2.02; in [6] it was 1.68; in [7], 3.35. Moreover, the composite z-score was 3.53 in [8]; 5.98 in experiment [9]; 5.18 in experiment [10]; 0.599 with Albumin (Bos taurus); 2.37 in [12]; 1.22 in [13]. Further, the composite z-score was 1.1 in experiment [14]; 5.31 in experiment [15]; 1.2 in [16]; 1.35 in the experiment on Sam68 (KHDRBS1); 1.71 in [17]; 1.14 in [18]. Also, in experiment [2], the z-score was -2.29. In addition, the composite Z-score in experiment [11] is 10.9 (active).
Take `Cn1c2c(c3ccccc31)C(=O)C1NC2C=CC1(C)C(=O)OCc1ccccc1` (stereo not given): the composite z-score is -0.369 in experiment [1]; -1.71 in experiment [3]; 0.682 in experiment [4]; 1.13 in experiment [5]; -0.0887 in [6]; 0.123 in experiment [7]. Besides, the composite z-score in experiment [8] was 0.771; in experiment [9] it was 1.38; in experiment [10], 1.92; with Albumin (Bos taurus), 0.445; in [12], -0.242; in experiment [13], -0.166. The composite z-score in experiment [14] was 0.682; in experiment [15], 1.77; in experiment [16] it was 1.46; in the experiment with Sam68 (KHDRBS1), 1; in [17], -2.55; in experiment [18] it was 0.909. Besides, the z-score in experiment [2] is -0.836. Besides, the composite Z-score in experiment [11] is -0.0597 (inactive).
In the case of `COCCCNC(=O)[C@]1(Cc2ccccc2N=[N+]=[N-])N=C(c2ccc(OCCCO)cc2)O[C@@H]1c1ccccc1CN=[N+]=[N-]`, the composite z-score is 1.45 in [1]; 0.331 in experiment [3]; 1.5 in [4]; 0.813 in [5]; 0.0952 in experiment [6]; 0.496 in experiment [7]. The composite z-score turned out to be 0.555 in experiment [8]; 1.39 in [9]; 1.01 in [10]; 0.522 with Albumin (Bos taurus); 0.523 in experiment [12]; 0.202 in experiment [13]. For the same compound, the composite z-score in experiment [14] came to 0.398; in experiment [15], 2.51; in [16], 0.561; with Sam68 (KHDRBS1) it was 1.12; in experiment [17] it was 0.228; in experiment [18], 1.13. Also, the z-score in experiment [2] was -3.09. The composite Z-score in [11] is 0.0955 (inactive).
Consider `CC(=O)N1Cc2ccccc2C[C@@]2(N=C(c3ccc(OCCCO)cc3)O[C@H]2c2ccccc2)C1=O`, for which the composite z-score in [1] was 0.671; in [3] it was 0.587; in [4], 1.26; in experiment [5] it was 0.465; in [6], -0.0051; in [7], 0.0895. Moreover, the composite z-score in experiment [8] was 0.909; in experiment [9] it was 2.05; in experiment [10] it was 2.37; with Albumin (Bos taurus), -0.0471; in experiment [12], 0.22; in experiment [13], 0.139. In addition, the composite z-score in experiment [14] is 0.709; in experiment [15], 3.18; in experiment [16] it was 1.24; in the experiment on Sam68 (KHDRBS1) it was 1.3; in experiment [17], 0.611; in experiment [18], 1.17. This compound also returned a z-score in experiment [2] of -2.83. Besides, the composite Z-score in [11] was 0.0748 (inactive).
